Measurements as given in PubChem BioAssay (NCATS).
Values joined by “and” are separate entries in the source; they are usually repeats but may differ in a detail not shown here. Identical values can stand only once. Results filed as inconclusive are left out. A call without a number means that no potency is given here. Active and inactive are the calls of the source. Unless noted, the call rests on the fitted dose curve; in most records, active means well fitted curve in the direction sought with a large enough effect; inconclusive means small, poorly fitted or top-dose-only effect, or another doubt; inactive means no such curve, though single readings can be large; an effect the other way counts as inactive or inconclusive.

Columns and labels:
[1] = target: Aldehyde dehydrogenase, mitochondrial (Homo sapiens) (UniProt P05091); assay: qHTS for Inhibitors of the Aldehyde Dehydrogenase Family (ALDH2) Confirmatory screens (AID 2061303; active means well fitted inhibition curve with a large enough effect; title and protocol of this record describe different tests; further: nearly all actives have a fitted effect of over 45% in size; further: potency means the concentration at half of the fitted maximal effect)
[2] = qHTS for Inhibitors of the Aldehyde Dehydrogenase Family (ALDH1A2, ALDH1A3, ALDH2, ALDH3A1) (AID 2061307); further: nearly all actives have a fitted effect of over 50% in size; on potency: test system not described further here; potency means the concentration at half of the fitted maximal effect
[3] = target: Retinaldehyde dehydrogenase 3 (Homo sapiens) (UniProt P47895); assay: qHTS for Inhibitors of the Aldehyde Dehydrogenase Family (ALDH1A3) Confirmatory screens (AID 2061311); further: nearly all actives have a fitted effect of over 60% in size; further: potency means the concentration at half of the fitted maximal effect
[4] = target: Aldehyde dehydrogenase 1A1 (Homo sapiens) (UniProt P00352); assay: qHTS for Inhibitors of the Aldehyde Dehydrogenase Family (ALDH1A1) Confirmatory screens (AID 2061316); further: nearly all actives have a fitted effect of over 65% in size; further: potency means the concentration at half of the fitted maximal effect
[5] = target: Retinal dehydrogenase 2 (Homo sapiens) (UniProt O94788); assay: qHTS for Inhibitors of the Aldehyde Dehydrogenase Family (ALDH1A2) Confirmation screens (AID 2061314); further: nearly all actives have a fitted effect of over 65% in size; further: potency means the concentration at half of the fitted maximal effect
[6] = target: Retinaldehyde dehydrogenase 3 (Homo sapiens) (UniProt P47895); assay: qHTS for Inhibitors of the Aldehyde Dehydrogenase Family (ALDH1A3) Primary screen (AID 2061315)
[7] = target: Retinaldehyde dehydrogenase 3 (Homo sapiens) (UniProt P47895); assay: qHTS for Inhibitors of the Aldehyde Dehydrogenase Family (ALDH1A3) Validation screen (AID 2061312); further: nearly all actives have a fitted effect of over 45% in size; further: potency means the concentration at half of the fitted maximal effect
[8] = target: Aldehyde dehydrogenase, mitochondrial (Homo sapiens) (UniProt P05091); assay: qHTS for Inhibitors of the Aldehyde Dehydrogenase Family (ALDH2) Primary screen (AID 2061308); further: nearly all actives have a fitted effect of over 55% in size

Structure (SMILES)	Potency [1]	Potency [2]	Potency [3]	Potency [4]	Potency [5]	Potency [6]	Potency [7]	Potency [8]
O=C(Nc1cccc(C(F)(F)F)c1)c1cccc(C(=O)Nc2cccc(C(F)(F)F)c2)c1	inactive	inactive	inactive	inactive	–	–	–	–
CCc1ccc(-n2c(SCc3cccc(F)c3)nc3[nH]ncc3c2=O)cc1	inactive	inactive	15.8 µM (active)	1.82 µM (active)	inactive	–	–	–
COc1cccc(-c2ccc(CN3CCCC(NC(=O)Nc4ccccc4)C3)cc2)c1 (stereo not given)	inactive	12.6 µM (active)	–	–	inactive	–	–	–
COc1ccc(S(=O)(=O)Nc2cccc(-c3ccc(N4CCCCCC4)nn3)c2)c(OC)c1	28.2 µM (active)	28.2 µM (active) and 2.51 µM (active)	inactive	inactive	inactive	–	–	–
O=C(Nc1cncc(-c2cccc3ccccc23)c1)c1cccs1	inactive	5.62 µM (active)	20.1 µM (active)	–	–	inactive	–	–
Cc1ccc2c(c1)-c1c(cnn1CC(=O)N1CCN(c3cccc(C(F)(F)F)c3)CC1)CO2	inactive	10 µM (active)	inactive	inactive	inactive	–	–	–
O=C(O)c1cccc(-n2[nH]c(-c3ccccc3)cc2=O)c1	11.2 µM (active)	5.01 µM (active)	15.8 µM (active)	25.1 µM (active)	7.98 µM (active)	–	–	–
O=c1[nH]c2ccc(NCc3ccc(-c4ccccc4F)o3)cc2[nH]1	0.576 µM (active)	4.47 µM (active)	–	–	inactive	–	–	–
COc1ccccc1-c1cc(C(=O)NCc2ccc(C(F)(F)F)cc2)c2cnn(C)c2n1	inactive	inactive	7.08 µM (active)	inactive	inactive	–	–	–
CCCN1CCC=C(c2cc(-c3ccc(C)cc3)no2)C1	inactive	inactive	–	inactive	–	inactive	25.1 µM (active)	–
COc1cccc(-c2cc(C(=O)NCC(F)F)c3cnn(C)c3n2)c1	inactive	inactive	5.01 µM (active)	inactive	–	–	–	–
CCOc1ccc(-c2cc(C(=O)NCCc3ccc(C)cc3)c3ccccc3n2)cc1	inactive	inactive	–	inactive	inactive	–	–	–
N#Cc1cccc(NC(=S)N[C@H]2CO[C@H]3[C@@H]2OC[C@@H]3n2nnnc2Oc2cccc(N3CCOCC3)c2)c1	inactive	6.31 µM (active)	–	10.2 µM (active)	inactive	–	–	–
COc1ccc(C2N(Cc3ccccc3)C(=O)c3ccccc3N2C)cc1COc1ccc(NC(C)=O)cc1 (stereo not given)	inactive	10.1 µM (active)	–	–	–	inactive	–	–
CC(=O)N1CCN(c2ccc(NCc3ccc(C)cc3)cc2)CC1	inactive	–	22.5 µM (active)	–	11.3 µM (active)	–	–	inactive
O=c1c2ccccc2nc2sc(Nc3ccc(Sc4ccccc4)cc3)nn12	inactive	12.6 µM (active)	–	–	4 µM (active)	inactive	–	–
O=C(Nc1cccc(-c2nc3cc(Cl)ccc3o2)c1)c1cc([N+](=O)[O-])ccc1N1CCOCC1	inactive	inactive	–	inactive	inactive	–	–	–
O=C(O)c1ccc(-n2cccc2/C=C2\SC(=O)N(Cc3cccc(Cl)c3)C2=O)cc1	11.3 µM (active)	1.79 µM (active)	–	7.98 µM (active)	–	inactive	–	–
CC(=O)c1ccc(N2CCN(C(=O)Nc3ccc(C(C)C)cc3)CC2)cc1	inactive	inactive	–	3.24 µM (active)	–	–	–	–
Cc1ccc(OCCn2c(CCNC(=O)c3ccc(N)cc3)nc3ccccc32)cc1	10.1 µM (active)	0.896 µM (active)	–	3.18 µM (active)	7.98 µM (active)	inactive	–	–
O=C1CCCC2=C1C(c1ccccc1Cl)N=C(c1ccccn1)N2 (stereo not given)	inactive	inactive	–	–	–	inactive	–	–
Oc1cc(NCCc2cccnc2)cc2cccnc12	inactive	–	0.4 µM (active)	–	inactive	–	–	inactive
CCOc1ccc(NC(=O)CSc2nc3ccccc3nc2N2CCOCC2)cc1	inactive	inactive	–	inactive	–	–	–	–
COc1cc(O)c(C(CC(=O)N2CCCC(CN3CCCCC3)C2)c2ccc3c(c2)OCO3)c(OC)c1 (stereo not given)	inactive	–	–	–	–	–	–	inactive
CCc1nc2nc(C)cc(Nc3ccc(Br)cc3F)n2n1	inactive	inactive	–	inactive	inactive	–	–	–
C[C@H]1[C@H](/C=C/c2ccc(-c3ccccc3C#N)cn2)[C@@H]2[C@@H](C)OC(=O)[C@@H]2C[C@@H]1C	inactive	–	inactive	1.27 µM (active)	inactive	inactive	inactive	inactive
Cc1c(C(=O)N(C)CC2CCCO2)[nH]c2c1C(=O)CC(c1ccco1)C2 (stereo not given)	inactive	–	15.9 µM (active)	–	12.7 µM (active)	–	–	inactive
